Results: PubChem BioAssay (Tox21)
Records with an inconclusive call do not appear. Calls of active or inactive are those of the source. The call rests on the fitted dose curve; in most records, active means well fitted inhibition curve with a large enough effect in the repeat runs; inconclusive means weak or mixed curves; inactive means flat fitted curve, though single readings scatter.

These molecules were tested against Voltage-gated inwardly rectifying potassium channel KCNH2 (Homo sapiens) (UniProt Q12809) (assay: Human Ether-a-go-go-Related Gene (hERG) channel small molecule antagonists: fluorescence cell-based qHTS assay (AID 1671200; further: nearly all actives have a fitted effect of over 50% in size;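 on activity change, negative = inhibition: hERG-expressing U2OS cells given a thallium stimulus after FluxOR II dye loading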)). Conditions: hERG-U2OS cells, FluxOR thallium flux fluorescence; series mostly up to 76.8 µM; activity change, negative = inhibition: at the top concentration.
How it was run: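 Quantitative HTS in hERG-U2OS cells: thallium entry through the channel reports activity, read as continuous 480/540 nm fluorescence over 2 min after stimulus addition.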
On the % scale 0 is the no-effect control and ±100 the full control effect; potency means the concentration at half of the fitted maximal effect.

Voltage-gated inwardly rectifying potassium channel KCNH2 (Homo sapiens), sequence (Q12809 whole entry, looked up): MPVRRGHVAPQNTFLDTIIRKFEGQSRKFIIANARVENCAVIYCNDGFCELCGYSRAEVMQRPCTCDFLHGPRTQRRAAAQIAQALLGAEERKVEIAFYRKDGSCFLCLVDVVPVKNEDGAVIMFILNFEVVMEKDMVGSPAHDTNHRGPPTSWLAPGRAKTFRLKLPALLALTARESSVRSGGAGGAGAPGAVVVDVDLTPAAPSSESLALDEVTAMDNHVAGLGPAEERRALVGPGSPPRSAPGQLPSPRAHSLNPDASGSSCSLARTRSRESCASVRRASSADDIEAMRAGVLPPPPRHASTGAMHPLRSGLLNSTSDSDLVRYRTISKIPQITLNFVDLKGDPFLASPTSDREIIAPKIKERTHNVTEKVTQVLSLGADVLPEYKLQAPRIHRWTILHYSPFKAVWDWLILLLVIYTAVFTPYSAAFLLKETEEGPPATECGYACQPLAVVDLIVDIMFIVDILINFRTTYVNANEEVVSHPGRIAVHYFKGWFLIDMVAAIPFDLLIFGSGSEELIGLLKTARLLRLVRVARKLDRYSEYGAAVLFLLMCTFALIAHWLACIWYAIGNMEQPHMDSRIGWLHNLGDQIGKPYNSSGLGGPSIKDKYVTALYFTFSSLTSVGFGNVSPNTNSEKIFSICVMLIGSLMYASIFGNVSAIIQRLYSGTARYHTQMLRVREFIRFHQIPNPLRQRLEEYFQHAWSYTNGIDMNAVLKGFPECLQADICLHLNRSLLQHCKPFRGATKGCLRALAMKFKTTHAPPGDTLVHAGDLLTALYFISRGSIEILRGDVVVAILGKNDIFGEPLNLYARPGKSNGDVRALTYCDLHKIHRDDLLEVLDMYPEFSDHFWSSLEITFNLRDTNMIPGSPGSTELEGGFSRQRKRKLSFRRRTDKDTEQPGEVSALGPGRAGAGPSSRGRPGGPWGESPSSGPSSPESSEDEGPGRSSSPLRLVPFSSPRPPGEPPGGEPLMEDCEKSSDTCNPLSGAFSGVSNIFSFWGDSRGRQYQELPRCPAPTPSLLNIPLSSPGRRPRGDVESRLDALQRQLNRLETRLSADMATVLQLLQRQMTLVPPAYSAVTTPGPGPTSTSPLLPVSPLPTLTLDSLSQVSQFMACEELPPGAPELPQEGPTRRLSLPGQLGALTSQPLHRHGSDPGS

Row | Structure (SMILES) | activity change, negative = inhibition | Potency
1 | CNC(=O)c1ccccc1Sc1ccc2c(/C=C/c3ccccn3)n[nH]c2c1 | -8.06% [at 35.3 µM] (inactive) | 
2 | CC(=O)c1ccc(C(C)=O)cc1 | 1.33% (inactive) | 
3 | CCCCNS(=O)(=O)c1ccc(C)cc1 | -5.62% (inactive) | 
4 | CCCCCCCC | 2.62% (inactive) | 
5 | CCCCN(CCCC)CC(O)c1cc(Cl)cc2c1-c1ccc(Cl)cc1/C2=C/c1ccc(Cl)cc1 (configuration not stated) |  | 2680 nM (active)
6 | C[C@@H](O)[C@H](N)C(=O)O | 1.94% [at 15.8 µM] (inactive) | 
7 | O=C(O)[C@H](O)[C@@H](O)[C@H](O[C@@H]1O[C@H](CO)[C@H](O)[C@H](O)[C@H]1O)[C@H](O)CO | 0.644% [at 35.3 µM] (inactive) | 
